According to PubChem BioAssay (EPA / NIEHS):
“And” between values parts separate entries of the source, which are not always exact repeats. Identical values can stand only once. Records with an inconclusive call do not appear. Where a structure was tested more than once in an assay, its records may differ in their call. The source made the active and inactive calls. How the source made its calls: active means hit-call score of the fitted dose curve at least 0.9, where 1 is the maximum; inconclusive means response in the unintended direction; inactive means score below 0.9.

Test: TOX21_p53_BLA_p4_viability: Viability Assessment in the Tox21 HCT-116 p53 Agonism Beta-lactamase Assay, Phase 4 (AID 2283597);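 further: hits lower the luminescence signal meaning cytotoxicity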
Source text: TOX21_p53_BLA_p4 is a cell-based, single-readout assay that uses HCT116, a human intestinal cell line, […] in a 1536-well plate.TOX21_p53_BLA_p4_viability is an assay readout measuring cellular ATP content and detected with CellTiter-Glo Luciferase-coupled ATP quantitation.TOX21_p53_BLA_p4_viability used a type of viability reporter where loss-of-signal activity can be used to understand changes in the cell viability. Furthermore, this assay endpoint can be referred to as a secondary readout, because this assay has produced multiple assay endpoints where this one serves a viability function. To generalize the intended target to other relatable targets, this assay endpoint is annotated to the cell cycle intended target family, where the subfamily is cytotoxicity.
Thawing Method: Place 14 mL of pre-warmed thaw medium into a 15 mL of conical tub. Remove the vial of cells to be thawed from liquid nitrogen and thaw rapidly by placing at 37C in a water bath with gentle agitation for 1-2 minutes. Decontaminate the vial by wiping with 70% ethanol before opening in a biological safety cabinet. Transfer the vial contents drop-wise into 14 mL of thaw medium in a sterile 15-mL conical tub. Centrifuge cells at 900 rpm for 4 minutes and resuspend in thaw medium. Transfer contents to the T75 tissue culture flask containing Thaw Medium and place flask in a humidified 37C/5% CO2 incubator. Switch to growth medium at first passage.Propagation Method: Aspirate medium, rinse once in DPBS, add 0.25% Trypsin/EDTA and swirl to coat the cell evenly. Add an equal volume of Growth Medium to inactivate Trypsin after 2-3 minutes incubation at 37C. Centrifuge cells at 900 rpm for 4 minutes and resuspend in growth medium. Cell should be passage or fed at least twice a week.Assay Protocol: Harvest cells from culture in growth medium and resuspend in assay medium. 2.2 Dispense 4000 cells/5 uL/well into 1536-well black/clear bottom plates using a Multidrop dispenser. After the cells were incubated at 37C for 5 hours, 23 nL of compounds dissolved in DMSO were transferred to the assay plate by a PinTool resulting in a 217-fold dilution. Incubate the plates for 16 hours at 37C, 5% CO2. Add 1 uL of 6X LiveBLAzer FRET B/G (CCF4-AM) Substrate Mixture to each well using a BioRAPTR dispenser and incubate the plates at room temperature for 2 hours. Measure fluorescence intensity at 460 and 530 nm emission and 405 nm excitation by an Envision detector. Data is expressed as the ratio of 460nm/530nm emissions. Add 4 uL of Cell-titer Glo to each well using BioRAPTR and incubate the plates at room temperature for […]. For cell viability readout that measures cytotoxicity, 4 ul/well of CellTiter-Glo reagent was added into the assay plates using a Flying Reagent Dispenser. After 30 min incubation at room temperature, the luminescence intensity in the plates was measured using a ViewLux plate reader.

| SMILES | outcome | AC50 |
| --- | --- | --- |
| C[C@]12CCC(=O)C[C@@H]1CC[C@@H]1[C@@H]2CC[C@]2(C)[C@@H](O)CC[C@@H]12 | inactive | – |
| CCOP(OCC)OCC | inactive | – |
| ClC1=C(Cl)[C@]2(Cl)[C@H]3[C@H]([C@H]4C=C[C@H]3C4)[C@@]1(Cl)C2(Cl)Cl | inactive | – |
| NC(=O)CF | inactive | – |
| O=[N+]([O-])c1c(Cl)c(Cl)cc(Cl)c1Cl | inactive | – |
| CC12CC1(C)C(=O)N(c1cc(Cl)cc(Cl)c1)C2=O (stereo not given) | inactive | – |
| ClC1(Cl)C2(Cl)C3(Cl)C4(Cl)C(Cl)(Cl)C5(Cl)C3(Cl)C1(Cl)C5(Cl)C24Cl (stereo not given) | inactive | – |
| COP(=S)(OC)Oc1c(Cl)cc(C)cc1Cl | inactive | – |
| CCCCOCCOC(C)=O | inactive | – |
| Nc1cccc2ccccc12 | inactive | – |
| CC(C)OC(=S)S | inactive | – |
| CCC(C)(C)c1ccc(O)c(C(C)(C)CC)c1 | – | 23 µM (active) and 53.5 µM (active) |
| O=S(=O)(c1ccc(Cl)cc1)c1ccc(Cl)cc1 | inactive | – |
| COc1ccc(C=O)cc1 | inactive | – |
| CC(C)CCCCCCOC(=O)c1ccccc1C(=O)OCCCCCCC(C)C | inactive | – |
| CCN1CCC2(CC1)COc1cc3c(cc12)N(C(=O)c1ccc(-c2ccc(-c4nnc(C)o4)cc2C)cc1)CC3 | – | 45.7 µM (active) |
| CC(C)(C)CC(C)(C)c1ccc(O)cc1 | – | 69 µM (active) and 22.2 µM (active) |
| C=C(C)C#N | inactive | – |
| C=C(C)C(=O)[O][Sn]([CH2]CCC)([CH2]CCC)[CH2]CCC | – | 1.5 µM (active) |
| ClCc1ccccn1 | inactive | – |

| SMILES | outcome | AC50 |
| --- | --- | --- |
| O=C1C(Cl)=C(Cl)C(=O)c2ccccc21 | – | 14.5 µM (active) and 14.4 µM (active) |
| COP(=S)(OC)Oc1cc(Cl)c(Cl)cc1Cl | inactive | – |
| Clc1ccc(COC(Cn2ccnc2)c2ccc(Cl)cc2Cl)cc1 (stereo not given) | – | 70.5 µM (active) and 61.1 µM (active) and 37.6 µM (active) |
| CC(C)C1CCC(Cc2ccc(Cl)cc2)C1(O)Cn1cncn1 (stereo not given) | – | 45.7 µM (active) |
| CC(C)c1ccc(CO)cc1 | inactive | – |
| CCOC(=O)/C=C(C)/C=C/C[C@@H](C)CCCC(C)C | inactive | – |
| COP(=S)(OC)Oc1cc(Cl)c(Br)cc1Cl | inactive | – |
| CCCCCCCCCl | inactive | – |
| Clc1nc(Cl)nc(Cl)n1 | inactive | – |
| O=C(NCO)NCO | inactive | – |
| Nc1cccc(Cl)c1 | inactive | – |
| C[C@H]1CCCC(=O)CCC/C=C/c2cc(O)cc(O)c2C(=O)O1 | inactive | – |
| CC(C#N)CCC#N (stereo not given) | inactive | – |
| CCOP(=S)(OCC)SCSP(=S)(OCC)OCC | inactive | – |
| CCC(C)c1cccc(C(C)CC)c1O (stereo not given) | inactive | – |
| COP(=O)(OC)O/C(=C\Cl)c1cc(Cl)c(Cl)cc1Cl | inactive | – |
| C[C@@H]1C[C@@H]([C@H](O)CC2CC(=O)NC(=O)C2)C(=O)[C@@H](C)C1 | inactive | 1.92 µM (active) |
| CCC(=O)c1ccccc1 | inactive | – |
| Oc1ccc(-c2ccccc2)cc1 | inactive | – |
